Laboratory results reported in article PMC10726135, “HNF4α isoforms regulate the circadian balance between carbohydrate and lipid metabolism in the liver”.
In all, about 18,000 sequences were measured (“log2 normalized intensity”: median about 0.39, highest 2% from about 6.6 on). The full list was thinned out, with the highest values kept by preference.

Each sequence was assayed against T1, HNF4alpha2 (COS-7 nuclear extract) (Homo sapiens, UniProt P41235 1-474) (assay: protein-binding microarray; COS-7 nuclear extract on double-stranded Agilent 4x180k PBM; binding buffer, salt, pH and temperature not given in the material; high values mean tight binding). Settings: chain copies: 2; label: 3' end of strand 1 on the slide; dsDNA, one strand shown.
T1 sequence: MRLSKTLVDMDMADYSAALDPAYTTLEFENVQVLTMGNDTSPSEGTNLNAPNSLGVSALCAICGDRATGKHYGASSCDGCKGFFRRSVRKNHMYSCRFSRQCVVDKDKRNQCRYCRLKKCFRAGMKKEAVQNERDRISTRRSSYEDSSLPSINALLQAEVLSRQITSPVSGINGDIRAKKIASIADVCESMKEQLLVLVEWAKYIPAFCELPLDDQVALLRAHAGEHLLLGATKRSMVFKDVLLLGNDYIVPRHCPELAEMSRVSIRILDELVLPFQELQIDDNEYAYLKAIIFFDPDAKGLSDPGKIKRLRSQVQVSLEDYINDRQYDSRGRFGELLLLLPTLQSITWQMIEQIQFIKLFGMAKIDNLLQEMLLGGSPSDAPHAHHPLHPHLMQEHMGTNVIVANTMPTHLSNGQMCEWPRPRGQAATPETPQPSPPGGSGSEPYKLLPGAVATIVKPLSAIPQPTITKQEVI
How it was run: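 COS-7 cells were transiently transfected by CaPO4 with an expression vector for a human HNF4α isoform, and nuclear extracts were prepared from them. The extracts were applied to a custom Agilent SurePrint G3 4x180k array of double-stranded ~60-nt oligonucleotides, with ~44,000 test sequences spotted in quadruplicate. An Agilent G2565CA scanner imaged bound HNF4α at 2-µm resolution. Binding signal is the background-corrected, normalized gProcessedSignal from Agilent software.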
“ACTTCTGTCTCCAGAAATCAACCTTTGATCGCCTAGGGAGATTAGAGTATCGGTCGA” showed a binding signal of 7.84 log2 normalized intensity. In the case of “ACCAACCTGTCCAAAGGTCATCTGTCACTCGCCTAGGGAGATTAGAGTATCGGTCGA”, the binding signal is reported as 5.7 log2 normalized intensity. “AGCAATACATTGAACTTTGAACACCTCTTCGCCTAGGGAGATTAGAGTATCGGTCGA” showed a binding signal of 5.41 log2 normalized intensity. Sequence “TACATTGGACAACTGTACTTTGGACTGGGGGCCTAGGGAGATTAGAGTATCGGTCGA” has a binding signal of 5.99 log2 normalized intensity. Sequence “TGCCTCCTTCAAGGATTAGCAGATAAATCTGCCTAGGGAGATTAGAGTATCGGTCGA” has a binding signal of -0.904 log2 normalized intensity. In the case of “CTAAGCAGGCACATTCCAGGACCTTTGCTCGCCTAGGGAGATTAGAGTATCGGTCGA”, the binding signal is reported as 4.08 log2 normalized intensity. “TATGACCTTTGCTTTTCAAGATTTTACCTAGCCTAGGGAGATTAGAGTATCGGTCGA” gave a binding signal of 2.14 log2 normalized intensity. “GCCATGGACTGCTGACCTTTGAACCCTGAGGCCTAGGGAGATTAGAGTATCGGTCGA” showed a binding signal of 10.1 log2 normalized intensity. Sequence “GGTATGTTAGATTAGTGTGCAGCTTTGTGTGCCTAGGGAGATTAGAGTATCGGTCGA” has a binding signal of 2.1 log2 normalized intensity. “ATTCATTCCCTAAGATTCTGGTCAAAGGTCGCCTAGGGAGATTAGAGTATCGGTCGA” was tested, and the binding signal was 7.3 log2 normalized intensity. In the case of “GGGCCCTGACCTCAAGTGACCTTTGACCTCGCCTAGGGAGATTAGAGTATCGGTCGA”, the binding signal is reported as 12.1 log2 normalized intensity. With “GCCCCAGCTCGCTCAGCTGGTTGCCCCTTTGCCTAGGGAGATTAGAGTATCGGTCGA” the binding signal was 4.14 log2 normalized intensity. With “GCCAGCCAGGGCCACCCATCAGTGGACTTTGCCTAGGGAGATTAGAGTATCGGTCGA” the binding signal was 6.63 log2 normalized intensity. Work on “TACACCTGGGGGCTTCCCAACTCCATTATCGCCTAGGGAGATTAGAGTATCGGTCGA” yielded a binding signal of -0.261 log2 normalized intensity. With “TGGGCCCCACAGTGCATCTGATAAGGTTGTGCCTAGGGAGATTAGAGTATCGGTCGA” the binding signal was 0.921 log2 normalized intensity. For “TGTCTTCTGACCTTTGGCAATATCTCCCAGGCCTAGGGAGATTAGAGTATCGGTCGA”, the binding signal was 3.48 log2 normalized intensity. “AATCTGAATTAACTCTTTACACAGTTCTGAGCCTAGGGAGATTAGAGTATCGGTCGA” was tested, and the binding signal was -0.00196 log2 normalized intensity. “CTCTTTGGTGCAAAGGTCAGGACAAGGCTCGCCTAGGGAGATTAGAGTATCGGTCGA” was tested, and the binding signal was 4.3 log2 normalized intensity. Work on “TTTCTTAATTGCCCTTTGCCCTTTGCCCAAGCCTAGGGAGATTAGAGTATCGGTCGA” yielded a binding signal of 8.01 log2 normalized intensity. “CACTTACAAGTGTACAAAGGTCACTTCTGTGCCTAGGGAGATTAGAGTATCGGTCGA” showed a binding signal of 6.32 log2 normalized intensity. In the case of “TCTCGGTCAAACCTTTGACCCTTTATAATCGCCTAGGGAGATTAGAGTATCGGTCGA”, the binding signal is reported as 5.95 log2 normalized intensity. “CTAGGAGAGTCCGGGGCAAACAAGGGCAACGCCTAGGGAGATTAGAGTATCGGTCGA” showed a binding signal of -0.823 log2 normalized intensity. Sequence “CTATTTCTGACCTTTGCACCAGAGATAATAGCCTAGGGAGATTAGAGTATCGGTCGA” has a binding signal of 5.8 log2 normalized intensity. “TTTCCCCGTCCCAAGCTGAGGTCTGGTGTCGCCTAGGGAGATTAGAGTATCGGTCGA” showed a binding signal of 2.59 log2 normalized intensity. In the case of “GCCTTATTATCTGCTTTTATGACCTTTGACGCCTAGGGAGATTAGAGTATCGGTCGA”, the binding signal is reported as 7.34 log2 normalized intensity. With “GATTGGACTTTGGCCTGTGAATCCACATTCGCCTAGGGAGATTAGAGTATCGGTCGA” the binding signal was 5.98 log2 normalized intensity. Sequence “ATAAGTTTTCTCATAAAACACCCACCTTGTGCCTAGGGAGATTAGAGTATCGGTCGA” has a binding signal of -0.452 log2 normalized intensity. Work on “TTTTAAAATAGATAAGTCCCTAAGAGGAATGCCTAGGGAGATTAGAGTATCGGTCGA” yielded a binding signal of -0.74 log2 normalized intensity. “CCCCCTTTTGCTTTCCGTTAGGCTACAGTGGCCTAGGGAGATTAGAGTATCGGTCGA” was tested, and the binding signal was 1.03 log2 normalized intensity. Work on “GCCTCTTTATCTCCTCCCCTTGAGACTTTAGCCTAGGGAGATTAGAGTATCGGTCGA” yielded a binding signal of 2.85 log2 normalized intensity. “GGACTTTGAACCTTGGGTCTGTAATCTCACGCCTAGGGAGATTAGAGTATCGGTCGA” was tested, and the binding signal was 7.11 log2 normalized intensity. “CCATTTTGGACTTTGACCTCCAAAATTATAGCCTAGGGAGATTAGAGTATCGGTCGA” gave a binding signal of 10.4 log2 normalized intensity.
